Most compounds without a hit are left out; they make up all but 5.6% or so of the library.
H9c2 protect: myocardial damage modulation in H9c2 cells; H9c2 cardiomyocytes, H2O2 injury protection, ATPLite, 2 h; protection from H2O2 cell death, % at 20 µM; 0.63% of 360,000 active;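 active means compounds giving at least 50% protection of heart cells from peroxide-induced death in the single-dose screen, raw or plate-pattern-corrected value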
PHOSPHO1 inh: PHOSPHO1 (human) inhibition | Q8TCT1 | recombinant PHOSPHO1, absorbance phosphatase assay | inhibition, % at 13.3 µM | 1.1% of 290,000 active | AID 1565; in the data active means inhibition above about 60%
Target sequence (Q8TCT1 whole entry, looked up): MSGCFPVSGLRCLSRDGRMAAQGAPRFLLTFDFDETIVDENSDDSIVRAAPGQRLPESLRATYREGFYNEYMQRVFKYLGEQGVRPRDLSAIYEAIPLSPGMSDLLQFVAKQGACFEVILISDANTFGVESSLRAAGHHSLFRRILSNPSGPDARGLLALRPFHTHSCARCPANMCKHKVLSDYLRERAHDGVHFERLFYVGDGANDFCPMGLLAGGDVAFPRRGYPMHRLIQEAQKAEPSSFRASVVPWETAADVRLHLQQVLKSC
ALR inh: blocks human ALR sulfhydryl oxidase activity; inhibition, % (concentration not given with the values); 3.8% of 290,000 active; purified ALR, DTT oxidation, H2O2 HRP-luminol luminescence;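 active means mean replicate inhibition above about 79%, with every replicate also reaching it, limit read from the data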
PfM18AAP inh: PfM18AAP enzyme inhibition. recombinant PfM18AAP, H-Glu-NHMec fluorogenic cleavage. inhibition, % at 7.35 µM. 1.2% of 290,000 active;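 active means inhibition above the campaign mean inhibition over all tested compounds plus 3 SD, cut at about 28% in these data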
PfGluPho inh: PfG6PD (Plasmodium falciparum) enzyme inhibition. inhibition, % at 20 µM. AID 504690. PfGluPho enzyme, NADPH resazurin-diaphorase fluorescence. 0.78% of 350,000 active;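 active means inhibition reaching at least a set limit at 20 µM in the primary screen, cut at about 59% in these data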
A number is an active result; 0 = inactive; - = no result given.

SMILES	H9c2 protect	PHOSPHO1 inh	ALR inh	PfM18AAP inh	PfGluPho inh
O=C(CCN1CCN(c2ccccc2)CC1)c1ccc(Br)cc1	0	0	0	0	0
O=C(c1ccc(F)cc1)C(CN1CCOCC1)c1ccccc1 (stereo not given)	0	0	0	0	0
CCCOC(=O)c1c(NC(=O)CCC(=O)O)sc2c1CCCCC2	0	0	89	0	0
O=C(O)c1cc(-c2ccc(/C=C3\NC(=O)N(c4ccccc4)C3=O)o2)ccc1Cl	0	67	0	0	0
COc1cc(C=C2CN(C)C(=O)C2=O)ccc1O	0	-	-	-	0
C=CC[n+]1c(C)csc1Nc1ccc(C)cc1	0	0	99	0	0
C=CCNc1sc(C(=O)c2ccc(C)cc2)c(N)c1C#N	0	95.9	0	0	0
Cc1ccc(C(=O)CSc2ncn[nH]2)cc1	0	97.1	0	0	0
Cc1cccc(OCCn2nc(C(=O)O)c3ccccc3c2=O)c1	73	0	0	0	0
N#Cc1cccc(N=c2ssnc2Cl)c1	-	0	-	29	80
CCCCN1C(=O)/C(=C2/Sc3ccccc3N2C)S/C1=N\c1ncn[nH]1	0	0	0	0	0
Cc1nnc(NC(=O)CCSc2ccc(Cl)cc2)s1	0	60	0	0	0
O=C(O)c1ccccc1C=NNc1ccc([N+](=O)[O-])cn1	0	-	-	-	0
Cc1ccccc1CN1C2=NCCN2c2ccccc21	0	0	99	0	0
O=C(CSc1ncccc1-c1nc2ccccc2[nH]1)NC1CC1	0	0	0	0	0
COc1ccc(CCC(C)Nc2ccc(F)c(F)c2)cc1 (stereo not given)	0	0	0	0	0
COCC(=O)N(Cc1cc2cc(C)ccc2[nH]c1=O)c1cccc(C)c1C	0	-	82.0	0	0
COc1ccc([C@H]2C[C@@H](n3cc(-c4ccc(F)cc4)nn3)[C@H](O)CN2CC2CCCCC2)cc1	0	-	-	-	0
CCn1c(Cc2ccccc2)nnc1SCC(=O)Nc1ccc(N)cc1	0	0	87	0	0
Cc1[nH]n2c(=O)cc(C(C)(C)C)nc2c1-c1ccccc1	53	0	0	0	0
C/C(N)=C(/C#N)C(=O)CSc1nnc(Nc2cccc(C)c2C)s1	0	0	0	0	0
CC(C)NC(=O)C1(C)CCN1Cc1ccc(C(F)(F)F)cc1 (stereo not given)	0	-	-	-	-
COc1ccc(S(=O)(=O)N2CCCCCC2)cc1NC(=O)CCNC(=O)c1ccccc1Cl	0	-	-	-	0
O=C(O)c1ccccc1-c1cn2cc(Cl)ccc2n1	0	0	0	0	0
Cc1nn(CCc2nc(-c3ccco3)cs2)c2[nH]c(=O)cc(C(F)(F)F)c12	0	77	0	0	0
SMILES	H9c2 protect	PHOSPHO1 inh	ALR inh	PfM18AAP inh	PfGluPho inh
O=C(CSc1nc2ccccc2[nH]1)Nc1nc(-c2ccc(Br)cc2)cs1	0	0	98	0	0
O=c1c2ccccc2nc2c3ccccc3c(NCc3ccccn3)nn12	0	0	0	0	0
CCOC(=O)c1c(NC(=O)c2ccccc2N(C)S(=O)(=O)c2ccccc2)sc2c1CCCC2	0	0	-	0	0
COc1ccc(CCC(=O)N/N=C(\C)c2ccc3c(c2)OCO3)cc1	0	0	0	0	0
COc1ccc(C(C)(C)C)cc1NC(=O)CCc1c(C)noc1C	0	-	-	-	0
N#CCC(=O)Nc1ccc(C(=O)NCC2(N3CCOCC3)CCCCC2)cc1	0	-	99	-	0
O=C(Nc1nnc(-c2ccncc2)o1)c1ccccc1	0	0	87	0	0
CCOC(=O)c1sc2nc(CC(=O)OC)nc(NCc3ccco3)c2c1C	0	0	-	0	0
S=C(Nc1cccc2ccccc12)N1CCN(c2ncccn2)CC1	0	88.3	0	0	0
COC(=O)[C@@H](CC(C)C)NS(=O)(=O)N(Cc1ccccc1)[C@@H](CC(C)C)C(=O)OC	0	-	0	-	0
